Assay results from PubChem BioAssay AID743099 (Vanderbilt Specialized Chemistry Center, 2013).
Calls of active or inactive are those of the source. How the calls were made is not given here.

What follows are molecules tested against Muscarinic acetylcholine receptor M2 (Homo sapiens) (UniProt P08172) (assay: off-target M2 muscarinic calcium response – cell-based, CHO-K1 hM2/Gqi5, Fluo-4 calcium flux, ACh EC20, counter-screen for M5 NAM project (AID 743099)). Details: series mostly up to 30 µM; % max ACh response: at the top concentration.
Chain of Muscarinic acetylcholine receptor M2 (Homo sapiens) (P08172 whole entry, looked up): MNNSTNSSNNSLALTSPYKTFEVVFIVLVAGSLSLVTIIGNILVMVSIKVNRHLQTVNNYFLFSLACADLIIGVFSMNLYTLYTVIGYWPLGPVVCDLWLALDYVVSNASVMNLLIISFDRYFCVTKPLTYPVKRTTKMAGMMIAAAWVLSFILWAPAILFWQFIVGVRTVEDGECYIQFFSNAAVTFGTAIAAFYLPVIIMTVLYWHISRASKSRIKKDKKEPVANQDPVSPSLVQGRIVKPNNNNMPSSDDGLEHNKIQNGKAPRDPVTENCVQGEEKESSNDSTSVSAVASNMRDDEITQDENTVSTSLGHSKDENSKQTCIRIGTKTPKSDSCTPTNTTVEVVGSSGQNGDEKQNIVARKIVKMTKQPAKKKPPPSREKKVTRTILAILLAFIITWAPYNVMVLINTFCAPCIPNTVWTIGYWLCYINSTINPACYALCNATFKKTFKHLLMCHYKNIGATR
O=C(c1cc(F)cc(F)c1)N1CCN2C(=O)c3ccccc3C12c1ccc(Cl)cc1 (stereo not given) was tested, and the “% max ACh response” value was 79.1 (inactive). O=C(c1ccc(F)c(F)c1)N1CCN2C(=O)c3ccccc3C12c1ccccc1 (stereo not given) was tested, and the “% max ACh response” value was 80.5 (inactive). In the case of O=C(c1ccc(F)c(F)c1)N1CCN2C(=O)c3ccccc3C12c1ccc(Cl)cc1 (stereo not given), the “% max ACh response” value is reported as 83.7 (inactive). With O=C(c1ccc(F)c(F)c1)N1CCN2C(=O)c3ccccc3[C@@]12c1ccc(Cl)cc1 the “% max ACh response” value was 83.3 (inactive). With O=C(c1ccc(F)cc1)N1CCN2C(=O)c3ccccc3C12c1ccccc1 (stereo not given) the “% max ACh response” value was 77.1 (inactive).
